# aSyn yeast inh: rescues yeast growth from alpha-synuclein toxicity | Yeast expressing alpha-synuclein, growth rescue, BacTiter-Glo, 24 h | Potency, µM (top dose mostly 46.1 µM), for inactives: top-dose growth rescue (activation), actives largely listed as activators | hit rate 0.14% among 370,000; also: % of control where 0% means no effect; nearly all actives have a fitted effect of over 65% in size
#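 Readout is rescue of growth in alpha-synuclein-expressing yeast, so inhibitors of toxicity appear as activators. Growth after 24 hr at 30 deg C in galactose medium is quantified by luminescence.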
# FUS yeast rescue: FUS proteinopathy suppression in yeast. Potency, µM (top dose mostly 76.6 µM), most hits filed as activators. hit rate 0.24% among 390,000. AID 1347120. S. cerevisiae FUS-expressing, growth rescue, OD600, 24 h;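 also: plate controls were DMSO vehicle for no effect and reference control for full effect; nearly all actives have a fitted effect of over 55% in size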
#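 Absorbance at 600 nm, taken 24hr after compound addition, measured rescue of FUS-yeast growth at 30C. Induction used 2% galactose with seeding at OD 0.005. Controls: CP55940 from 92uM final, DMSO only.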
# TDP-43 yeast inh: inhibitors of TDP-43 toxicity in yeast | Potency, µM (doses to about 46.1 µM), without a hit: top-dose growth rescue (activation), actives largely listed as activators | hit rate 1.8% among 410,000 | AID 652104 | TDP-43 expressing yeast growth rescue, BacTiter-Glo, 24 h; also: % of control where 0% means no effect; nearly all actives have a fitted effect of over 50% in size
#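 Cell-based yeast growth screen: TDP-43 expression induced in galactose, inoculum OD600=0.02 after raffinose pregrowth to mid-log. Read-out BacTiter-Glo luminescence at 24 hr, 30 deg C; inhibition of toxicity seen as signal increase.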
# Abeta rescue: compounds reversing amyloid beta toxicity in yeast | hit rate 0.063% among 410,000 | yeast expressing A-beta42, growth rescue, OD600, 48 h; response scale: 0% DMSO, 100% iron-clioquinol control | Potency, µM (titrated, usually from 46.1 µM), most hits filed as activators; also: nearly all actives have a fitted effect of over 55% in size
#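 Yeast A-beta toxicity model in growth medium with pinned compounds, 48 h at 30 C; growth read as absorbance at 600 nm. Normalized to FeCl3/clioquinol equimolar mix (positive) and DMSO (negative).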
# Active calls of the source: *; i = inactive; u = inconclusive; x = no result given. Hits are enriched below; roughly 2.1% of the tested compounds scored in any of these assays. Calls follow the shape of the dose curve; as a rule, active = well fitted curve in the direction sought with a large enough effect; inconclusive = small, poorly fitted or top-dose-only effect, or another doubt; inactive = no such curve, though single readings can be large; an effect the other way counts as inactive or inconclusive. Potency is read from the fitted curve at half-maximal effect.
SMILES,aSyn yeast inh,FUS yeast rescue,TDP-43 yeast inh,Abeta rescue
Cc1nn(CCC(=O)N2CCN(S(=O)(=O)c3ccc(Cl)cc3)CC2)c(C)c1C,6.9%,i,0.6%,i
Cc1cc(NC(=S)NC(=O)C2CC2)ccc1Br,-37.0%,i,15.8µM*,i
COc1ccc(C(C(=O)NCC2CCCO2)N(Cc2ccco2)C(=O)c2snc(C(N)=O)c2N)cc1OC (stereo unspecified),-1.2%,i,1.4%,i
O=C(Nc1ccc(O)c2c(=O)cc(-c3ccccc3Cl)oc12)c1ccc(F)cc1,-1.7%,i,18.7%,i
O=C(CSc1ncnc2ccccc12)NCC(=O)c1ccccc1,22.6%,i,12.6µM*,u
COc1ccc(CN2C(=O)c3cccnc3C2=O)cc1S(=O)(=O)N(C)Cc1ccco1,1.4%,i,4.4%,i
O=C(NC(Nc1ncccn1)C(=O)c1ccccc1)c1ccccc1 (stereo unspecified),2.2%,i,2.6%,i
COc1ccc(-c2cc(NC=O)c3ncc(-c4cccc(OC)c4)n3c2)cc1,-16.1%,i,10µM*,i
COc1cccc(-c2cc(C(=O)N3CCCc4ccccc43)no2)c1,-1.1%,i,23.9%,i
CC(=O)Nc1cc(C(=O)NCc2ccc(C)cc2)ccc1Sc1ccc(C)cc1,x,u,20µM*,i
O=C(NC1CCCN(c2ccc(C(F)(F)F)cn2)C1)c1cc(Cl)ccc1F (stereo unspecified),-0.6%,x,-12.5%,i
CCCS/C(N)=N/N=C/c1cc(C)ccc1O,4.8%,i,12.4%,i
O=C(CCSCCC(=O)NCc1cccs1)NCc1cccs1,-8.7%,i,-0.2%,i
N#Cc1cn(CCCOc2ccccc2)c2ccccc12,-5.3%,i,23.0%,u
COc1ccc([C@H]2CC(=O)C=C(c3cccc(Br)c3)C2)cc1,u,i,22.4µM*,i
Cc1ccc(Cn2c(C(CO)Nc3nc(-c4ccc(Cl)c([N+](=O)[O-])c4)cs3)nc3ccccc32)cc1 (stereo unspecified),u,u,25.1µM*,i
CC(C)OC(=O)NCCOC(=O)Nc1ccc(Cl)c(Cl)c1,9.3%,i,11.2µM*,i
C[C@@]12CCC=C[C@H]1[C@H](c1ccccc1Br)N(Cc1ccccc1)C2=O,-1.7%,u,35.5µM*,i
COc1ccc(C(=O)Nc2ccc3nc(SCC(=O)N(C)c4ccccc4)sc3c2)cc1,x,u,22.4µM*,i
Oc1sc(C=Nc2ccccc2)c2ccccc12,6.3%,i,u,i
CCN1CCN(C(=O)/C=C/c2ccc(C)o2)CC1,-1.4%,x,10.9%,i
Cc1cccc(Sc2ccc([N+](=O)[O-])cn2)c1,1.3%,i,11.2µM*,i
c1csc(-c2cc(N3CCCCC3)c3ccccc3n2)c1,12.4%,i,3.0%,i
CC(OC(=O)c1ccc(-n2cnnn2)cc1)C(=O)Nc1ccc(F)c(F)c1F (stereo unspecified),2.7%,i,16.9%,i
O=C(O)/C=C/C(=O)Nc1ccc2c(c1)C(=O)c1ccccc1C2=O,22.4µM*,i,u,u
SMILES,aSyn yeast inh,FUS yeast rescue,TDP-43 yeast inh,Abeta rescue
Cc1onc(-c2ccc3c(c2)OCO3)c1-c1ccc2[nH]ccc2c1,-24.0%,i,22.4µM*,i
COc1cccc(-c2ccc(=O)n(CC(=O)NCCN3CCOCC3)n2)c1,-0.4%,i,-24.5%,i
O=C(c1ccc(S(=O)(=O)Cc2cc(F)ccc2F)c([N+](=O)[O-])c1)N1CCOCC1,6.7%,i,20µM*,i
Cc1cc(C(=O)CSc2ccc(F)cc2)cc(C)c1OC(=S)N(C)C,12.6%,i,u,i
Cc1ccc(CC(=O)NCc2nc(-c3ccccc3)no2)cc1,x,i,12.6µM*,i
O=C(/C=C/c1ccc2c(c1)OCCCO2)c1ccccc1O,-37.2%,x,12.6µM*,i
Cc1cc(-c2ccc([N+](=O)[O-])cc2)nc2ccccc12,-7.4%,i,-7.7%,i
NC(=O)CCC1NC(=S)N(Cc2ccccc2)C1=O (stereo unspecified),3.8%,i,12.6%,i
CCN(CC)CCN(Cc1cc2cc(C)ccc2[nH]c1=O)C(=O)Nc1ccccc1OC,0.0%,i,-1.3%,i
CC(NC(N)=O)C(=O)Nc1ccc(Cl)c(S(=O)(=O)Nc2ccc(Cl)cc2)c1 (stereo unspecified),-4.4%,i,-1.7%,i
CC(=O)c1ccc(-c2[nH]c3ccccc3c2CCN2C(=O)c3ccccc3C2=O)cc1,0.0%,i,19.4%,i
CC(=O)Nc1ccc(S(=O)(=O)Nc2cc(-c3ccccc3)nn2C)cc1,8.7%,i,7.5%,i
COCc1cccc(C2=CC(=O)C[C@H](c3ccc(OC)cc3)C2)c1,4.9%,i,14.1µM*,i
COc1ccc(Br)cc1/C=C/C(=O)c1ccc(NC(C)=O)cc1,-8.2%,i,17.8µM*,i
O=C(CCc1ccccc1)N(Cc1cccnc1)c1nc2c(F)cccc2s1,x,i,15.8µM*,i
Nc1ccc(N2CCN(c3ccc(Cl)c(Cl)c3)CC2)cc1,12.4%,x,8.91µM*,i
CCOC(=O)C1=C(C)Nc2nc(SCC)nn2C1c1ccc(OC)cc1 (stereo unspecified),4.0%,i,7.0%,i
CC(=O)c1cccc(-c2ccnc3c2CC(C(=O)Nc2ccc(F)c(Cl)c2)O3)c1 (stereo unspecified),u,u,u,i
COCC(=O)Nc1ccc(Br)c(C)c1,0.1%,i,21.3%,i
CCCCCCSc1ccc(-c2nc3ccc(Cl)cn3c2NCCCC)cc1OC,-2.4%,i,16.9%,i
Clc1cccc(-n2ncc3c(NC4CCCCCC4)ncnc32)c1,x,i,35.5µM*,i
COc1cccc(C2=CC(=O)C[C@H](c3ccc4c(c3)OCO4)C2)c1,0.1%,i,17.8µM*,i
Cc1ccc(Nc2ncc(C(=O)N3CCN(c4ccc(F)cc4)CC3)c3ccccc23)cc1Cl,x,i,12.6µM*,i
O=C(NCc1nc2ccccc2[nH]1)C1=C[C@H](c2ccc(C(F)(F)F)cc2)C[C@H](OCc2ccc(CO)cc2)O1,-11.0%,25.1µM*,-1.2%,i
Cc1nc2c(O)c3c(c(O)c2nc1C)C1C=CC3CC1,8.1%,x,12.6µM*,i
SMILES,aSyn yeast inh,FUS yeast rescue,TDP-43 yeast inh,Abeta rescue
COc1cccc(C2NC(=O)c3ccccc3O2)c1OC (stereo unspecified),-0.6%,i,u,i
CCn1c(O)c(N=NC(=O)Cn2ccc(C(F)(F)F)n2)c2ccccc21,2.6%,i,15.1%,i
CC(C)Sc1ncc(Cl)c(C(=O)Nc2ccc(S(=O)(=O)N3CCCCC3)cc2)n1,x,i,4.8%,i
COc1cccc(C2=CC(=O)C[C@H](c3ccc4c(c3)OCO4)C2)c1OC,-2.5%,u,12.6µM*,i
CC(C)(C)NC(=O)C(C1CC1)n1c(=O)c(-c2cc3ccccc3[nH]2)nc2ccccc21 (stereo unspecified),3.9%,i,26.2%,i
CCCCn1c(-c2cccs2)nc2nc3ccccc3nc21,4.8%,i,12.6µM*,i
O=S1(=O)C=C(Sc2nnc(-c3ccccc3)o2)c2ccccc21,-13.4%,i,8.91µM*,i
